The nature of assay [1]: qHTS assay to identify aromatase inhibitors - cell viability counter screen (AID 743084).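 Note: cells stimulated with testosterone during compound exposure; nearly all actives have a fitted effect of over 55% in size.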 Note: potency is the fitted concentration of half-maximal effect. A general note: qHTS replaces the single test concentration by a dilution series.
Assay [2] deals with Aryl hydrocarbon receptor (Homo sapiens) (UniProt P35869). The assay can be described thus: qHTS assay to identify small molecule that activate the aryl hydrocarbon receptor (AhR) signaling pathway (AID 743085).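 For activation: HG2L7.5c1 human HepG2 liver cells with stably integrated DRE-driven firefly reporter; series mostly up to about 70 µM.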 Note: nearly all actives have a fitted effect of over 15% in size. Note: potency is the fitted concentration of half-maximal effect. The gist of the method: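 Luminescence (ONE-Glo) from a dioxin-responsive-element luciferase reporter in HG2L7.5c1 HepG2 cells after 24 hr compound exposure at 37C; viability measured by CellTiter-Fluor fluorescence beforehand.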
Chain of Aryl hydrocarbon receptor (Homo sapiens) (P35869 whole entry, looked up): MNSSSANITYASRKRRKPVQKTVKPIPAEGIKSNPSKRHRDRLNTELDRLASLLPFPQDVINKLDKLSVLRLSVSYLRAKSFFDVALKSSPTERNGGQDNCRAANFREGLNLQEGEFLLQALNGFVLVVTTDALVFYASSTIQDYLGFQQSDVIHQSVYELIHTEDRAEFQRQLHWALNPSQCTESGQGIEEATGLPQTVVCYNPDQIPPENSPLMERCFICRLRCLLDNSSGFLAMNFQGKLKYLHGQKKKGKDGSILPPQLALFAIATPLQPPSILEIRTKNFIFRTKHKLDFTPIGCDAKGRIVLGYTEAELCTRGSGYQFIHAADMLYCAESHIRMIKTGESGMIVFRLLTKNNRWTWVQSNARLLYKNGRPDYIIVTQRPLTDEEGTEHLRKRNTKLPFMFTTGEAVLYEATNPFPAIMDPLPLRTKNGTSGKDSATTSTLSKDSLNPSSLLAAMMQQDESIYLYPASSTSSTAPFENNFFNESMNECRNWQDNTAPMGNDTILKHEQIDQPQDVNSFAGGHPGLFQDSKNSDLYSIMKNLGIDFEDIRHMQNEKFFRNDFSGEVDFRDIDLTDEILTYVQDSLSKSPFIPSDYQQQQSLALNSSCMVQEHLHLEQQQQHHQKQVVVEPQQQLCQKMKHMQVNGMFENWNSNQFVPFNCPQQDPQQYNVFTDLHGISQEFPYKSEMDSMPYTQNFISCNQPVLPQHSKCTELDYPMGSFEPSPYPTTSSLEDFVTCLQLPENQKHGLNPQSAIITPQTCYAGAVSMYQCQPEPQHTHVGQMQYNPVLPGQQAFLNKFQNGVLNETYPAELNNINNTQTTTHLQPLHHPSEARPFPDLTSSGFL

Assay [3] can be described thus: qHTS assay to identify small molecule that activate the aryl hydrocarbon receptor (AhR) signaling pathway - cell viability counter screen (AID 743086). Note: nearly all actives have a fitted effect of over 45% in size. Note: potency is the fitted concentration of half-maximal effect. The gist of the method:
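HepG2-AhR-luc (HG2L7.5c1) cells, 4000/well, treated 24 h at 37 C with compound; viability measured as CellTiter-Fluor fluorescence after 30 min in the same wells as the luciferase read.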

For assay [4], the target named is Peroxisome proliferator-activated receptor gamma (Homo sapiens) (UniProt P37231). The assay can be described thus: qHTS assay to identify small molecule agonists of the peroxisome proliferator-activated receptor gamma (PPARg) signaling pathway (AID 743094; active = well fitted activation curve with a large enough effect in the signal ratio in the repeat runs, not every such curve was filed as active; the % refers to the signal ratio). The gist of the method: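 Compounds dissolved in DMSO were added to PPARg UAS-bla HEK293H cells for 17 h at 37C, and reporter expression was quantified by fluorescence intensity after 1 h with LiveBLAzer B/G FRET substrate.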
Chain of Peroxisome proliferator-activated receptor gamma (Homo sapiens) (P37231 whole entry, looked up): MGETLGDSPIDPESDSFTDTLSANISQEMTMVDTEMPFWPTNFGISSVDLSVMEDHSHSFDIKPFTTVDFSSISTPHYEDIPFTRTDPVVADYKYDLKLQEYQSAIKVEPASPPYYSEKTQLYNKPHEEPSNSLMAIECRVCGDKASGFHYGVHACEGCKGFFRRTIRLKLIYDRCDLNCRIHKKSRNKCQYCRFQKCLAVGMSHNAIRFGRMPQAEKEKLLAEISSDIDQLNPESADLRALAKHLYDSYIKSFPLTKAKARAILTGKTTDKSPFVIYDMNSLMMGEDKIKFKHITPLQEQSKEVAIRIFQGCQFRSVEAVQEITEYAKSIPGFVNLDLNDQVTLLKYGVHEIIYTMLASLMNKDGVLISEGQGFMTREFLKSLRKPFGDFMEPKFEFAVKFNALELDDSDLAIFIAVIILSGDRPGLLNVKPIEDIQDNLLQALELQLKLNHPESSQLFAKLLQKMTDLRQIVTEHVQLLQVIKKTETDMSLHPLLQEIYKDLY

The nature of assay [5]: qHTS assay to identify small molecule antagonists of the peroxisome proliferator-activated receptor gamma (PPARg) signaling pathway - cell viability counter screen (AID 743194). Note: nearly all actives have a fitted effect of over 55% in size. To be noted: Potency: co-treated with 50 nM rosiglitazone. The gist of the method:
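Cytotoxicity counter screen in PPARg-bla HEK293H cells, same wells as reporter assay. Compounds plus 50 nM rosiglitazone (final) for 17 h at 37 C, then viability read by CellTiter-Glo luminescence.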

Assay [6] in a line: qHTS assay for small molecule agonists of the antioxidant response element (ARE) signaling pathway - cell viability counter screen (AID 743203; calls by dose curve; note: nearly all actives have a fitted effect of over 55% in size; note: potency is the fitted concentration of half-maximal effect). The gist of the method:
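Following 16 hrs of compound treatment at 37C, HepG2 cells with an ARE-controlled beta-lactamase gene were lysed with CellTiter-Glo. Luminescence was read after 30 min at room temperature.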

A short description of assay [7]: qHTS assay for small molecule activators of the heat shock response signaling pathway - cell viability counter screen (AID 743209). Note: nearly all actives have a fitted effect of over 50% in size. Note: potency is the fitted concentration of half-maximal effect. Put shortly:
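Readout: CellTiter-Glo luminescence, 30 min at room temperature. System: HSE-bla HeLa cells, 1500/well, plated overnight. Treatment: compounds in DMSO, 5 h at 37 C.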

Assay [8] in a line: qHTS assay for small molecule activators of the heat shock response signaling pathway (AID 743210; active = well fitted activation curve with a large enough effect in the signal ratio in the repeat runs, with a control signal flat, not every such curve was filed as active; the % refers to the signal ratio;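 note: HeLa cells with beta-lactamase reporter driven by heat shock elements; series mostly up to about 63 µM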). Put shortly:
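Quantitative high-throughput format using an engineered HeLa line in which heat shock response elements drive beta-lactamase; after 5 h with compound, cells received a B/G FRET substrate and fluorescence was read.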

The nature of assay [9]: qHTS assay for small molecule agonists of the antioxidant response element (ARE) signaling pathway (AID 743202; active = well fitted activation curve with a large enough effect in the signal ratio in the repeat runs, not every such curve was filed as active; the % refers to the signal ratio; note: potency is the fitted concentration of half-maximal effect). Put shortly: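 Agonist mode reporter screen: HepG2 cells with ARE-controlled beta-lactamase are incubated with test compounds for 16 h at 37 C, and beta-lactamase activity is measured as fluorescence of cleaved B/G FRET substrate.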
Assay [10] deals with Peroxisome proliferator-activated receptor gamma (Homo sapiens) (UniProt P37231). Put plainly: qHTS assay to identify small molecule antagonists of the peroxisome proliferator-activated receptor gamma (PPARg) signaling pathway (AID 743191; calls by dose curve; note: series mostly up to about 63 µM; nearly all actives have a fitted effect of over 30% in size). Put shortly:
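GeneBLAzer PPARg UAS-bla HEK293H cells, 5 h post-plating, exposed to compounds 17 h at 37C. LiveBLAzer B/G FRET substrate added for 1 h at room temperature; beta-lactamase reporter read by fluorescence intensity.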

Inconclusive results are not listed. Some compounds were tested as several samples or in several runs, with calls that do not always agree. The source made the active and inactive calls. Unless noted, calls come from the whole dose curve; as a rule, active = well fitted curve in the direction sought with a large enough effect in the repeat runs; inconclusive = weak or mixed curves; inactive = no such curve, though single readings can be large; an effect the other way counts as inactive or inconclusive.
% is set by controls: 0 for no effect and ±100 for the full control effect.

Take `C=CC=O`: the Potency entry in assay [1], in assay [2], in assay [3], in [5], in assay [6] and in assay [7] was “inactive” in each case. Besides, the Potency result in assay [8] is “inactive”. Further, the call in assay [4] was inactive.
As for `O=C(O)C(Cl)Br` (centres undefined), the Potency result in [1], in assay [2], in assay [3], in assay [5], in assay [6] and in assay [8] was “inactive” in each case. Also, in assay [4], the compound was called inactive. Moreover, the Potency in assay [9] is 4.91 µM (active).
Regarding `Cc1cc(OC(=O)N(C)C)nn1C(=O)N(C)C`, the Potency entry in assay [1], in [2], in assay [3], in [9], in assay [6] and in [7] was “inactive” throughout. For the same compound, the Potency entry in [8] is “inactive”. For the same compound, the call in [4] was inactive.
Regarding `O=C(O)c1c(Cl)ccc2cc(Cl)cnc12`, the Potency result in assay [1], in [2], in assay [3], in assay [5], in assay [6] and in assay [7] was “inactive” in each case. The Potency entry in assay [8] is “inactive”. Moreover, in [4], the call was inactive.
On to `C=C1CC[C@@]2(O)[C@H]3Cc4ccc(O)c5c4[C@@]2(CCN3CC2CC2)[C@H]1O5`, for which the Potency entry in assay [1], in assay [2], in assay [3], in assay [5], in [9] and in [6] was “inactive” in each case. Also, the Potency result in assay [7] and in assay [8] was “inactive” throughout. Also, in [4], the outcome was inactive.
For `CS(=O)(=O)c1ccc(C(=O)C2C(=O)CCCC2=O)c(Cl)c1COCC(F)(F)F`, the Potency entry in [1], in [2], in [3], in assay [10], in [5] and in [9] was “inactive” in each case. The Potency entry in assay [6] and in assay [7] was “inactive” throughout.
In the case of `COC1=CC(=O)O[C@@H](/C=C/c2ccccc2)C1`, the Potency entry in assay [1], in assay [2], in [3], in assay [5], in [6] and in assay [7] was “inactive” each time. Besides, the Potency entry in assay [8] is “inactive”. For the same compound, the result in [4] was inactive.
For `C[C@]12C=CC(=O)C=C1CC[C@@H]1[C@@H]2CC[C@@]2(C)[C@H]1CC[C@]2(C)O`, the Potency result in [1], in assay [2], in assay [3], in assay [5], in assay [6] and in assay [7] was “inactive” throughout. The Potency entry in assay [8] is “inactive”. Further, in assay [4], the outcome was inactive.
For the compound `Cc1ccc(Cl)c(O)c1`, the Potency entry in assay [1], in assay [2], in assay [3], in assay [5], in assay [9] and in assay [6] was “inactive” in each case. Besides, the Potency entry in [7] and in assay [8] was “inactive” in each case. Besides, the call in assay [4] was inactive.
`O=C(O)C(F)(F)C(F)(F)C(F)(F)C(F)(F)C(F)(F)C(F)(F)F`: the Potency entry in assay [1], in assay [2], in [3], in assay [6], in assay [7] and in assay [8] was “inactive” each time. Further, the compound was classed as inactive in [4].
With `C=C(Cl)CSC(=S)N(CC)CC`, the Potency in [1] was 18.8 µM (active). The Potency result in assay [2], in [3], in assay [5] and in assay [6] was “inactive” each time. In addition, the compound was called inactive in [4].
With `CN(C)C1CCCCC1`, the Potency entry in assay [1], in [2], in assay [3], in [9], in [6] and in assay [7] was “inactive” in each case. Besides, in assay [4], the result was inactive.
As to `CCOC(=O)CCl`, the Potency entry in assay [1], in [2], in assay [3], in [5], in assay [6] and in [7] was “inactive” in each case. In addition, the Potency result in [8] was “inactive”. Further, the result in assay [4] was inactive.
Regarding `ClC1=C(Cl)C2(Cl)C(CBr)CC1(Cl)C2(Cl)Cl` (centres undefined), the Potency result in assay [1], in assay [2], in assay [3], in assay [9] and in assay [8] was “inactive” throughout. For the same compound, the outcome in [4] was inactive. Further, the Potency in [6] is 54.5 µM (active) and inactive; in assay [7] it was 54.9 µM (active) and inactive.
`CC(C)(C)c1cc(O)ccc1O`: the Potency result in [1], in [3], in assay [5], in assay [7] and in [8] was “inactive” throughout. For the same compound, the values for the Potency in [2] and in assay [9] were 26.6 µM (active) [middle of 4 runs] and 3.86 µM (active), respectively. For the same compound, the compound was classed as inactive in [4].
For the compound `CC1N=C(N)OC1c1ccccc1` (centres undefined), the Potency entry in assay [1], in assay [2], in assay [3], in [5], in assay [9] and in [6] was “inactive” in each case. Moreover, the Potency result in assay [8] was “inactive”. In [4], the call was inactive.
As for `CC(C)[C@]12CC(=O)[C@H](C)[C@H]1C2`, the Potency entry in [1], in assay [2], in [3], in assay [5], in assay [9] and in assay [6] was “inactive” in each case. Also, the Potency result in assay [7] and in assay [8] was “inactive” throughout. In addition, in assay [4], the outcome was inactive.
For the compound `CCc1cc(OC)c(C[C@H](C)N)cc1OC`, the Potency result in assay [1], in assay [2], in [5], in [6], in [7] and in assay [8] was “inactive” each time. Moreover, the Potency in assay [3] was 63.7 µM (active). The call in assay [4] was inactive.
On to `CCOC(=O)NC(C)(C)Cc1ccc(Cl)cc1`, for which the Potency entry in assay [1], in assay [2], in assay [3], in [5], in assay [9] and in [6] was “inactive” in each case. Besides, the Potency result in assay [7] and in assay [8] was “inactive” in each case. Moreover, in [4], the outcome was inactive.
`CCCN1CCC[C@@H]2Cc3[nH]ncc3C[C@H]21`: the Potency result in assay [1], in assay [3], in assay [5], in assay [9], in assay [6] and in assay [7] was “inactive” throughout. The Potency entry in assay [8] is “inactive”. The Potency in assay [2] was 9.44 µM (active). Further, the result in assay [4] was inactive.
As to `CCCOC(=O)Cc1ccc(OCC(=O)N(CC)CC)c(OC)c1`, the Potency entry in assay [1], in assay [3], in assay [10], in assay [5], in assay [9] and in assay [6] was “inactive” each time. Further, the Potency entry in assay [7] and in assay [8] was “inactive” each time. Moreover, the call in assay [4] was inactive.
On to `CCN(CCO)CCO`, for which the Potency entry in assay [1], in assay [2], in assay [10], in assay [5], in assay [6] and in assay [7] was “inactive” in each case. Moreover, the Potency result in assay [8] is “inactive”. For the same compound, the compound was classed as inactive in assay [4].
Consider `NC1(c2ccccc2)CCCCC1`, for which the Potency result in assay [1], in [2], in [3], in assay [10], in assay [5] and in [9] was “inactive” each time. Moreover, the Potency result in assay [6], in assay [7] and in assay [8] was “inactive” throughout.
Consider `CCOC(=O)C(SP(=S)(OC)OC)c1ccccc1` (centres undefined), for which the Potency result in [1], in assay [3], in [10], in assay [5], in [9] and in assay [6] was “inactive” in each case. The Potency result in [7] and in [8] was “inactive” each time. Further, the result in assay [4] was inactive.
For `O=C(Cl)/C=C/C(=O)Cl`, the Potency result in assay [1], in [2], in assay [3], in [5], in [6] and in [7] was “inactive” each time. Also, the Potency entry in [8] was “inactive”. The Potency in [9] was 22 µM (active).

The record behind these values is PubChem BioAssay (Tox21).
